Results filed as inconclusive are left out. Active and inactive are the calls of the source. Calls come from the whole dose curve; as a rule, active = well fitted cell-killing curve with a large enough effect in the repeat runs; inconclusive = weak or mixed curves, or effect the other way; inactive = no such curve, though single readings can be large or run the other way.
assay: qHTS assay to identify small molecule agonists of the vitamin D receptor (VDR) signaling pathway - cell viability counter screen (AID 743224); details: VDR-bla HEK293T viability, CellTiter-Glo luminescence, 16 h; series mostly up to 62.6 µM; note: nearly all actives have a fitted effect of over 50% in size
Source text: U.S. Tox21 Program National Center for Advancing Translational Sciences [NCATS] NIH Chemical Genomics Center [NCGC] U.S. Environmental Protection Agency [EPA] National Institutes of Environmental Health Sciences [NIEHS] National Toxicology Program [NTP] U.S. Food and Drug Administration [FDA] Tox21 Assay Overview: The vitamin D receptor (VDR), a member of nuclear hormone receptor superfamily, plays a critical role in calcium homeostasis and bone metabolism. It is also involved in cell differentiation and growth, and thrombogenicity. […] The cytotoxicity of the Tox21 compound library against the VDR-bla cell line was tested in parallel by measuring the cell viability using CellTiter-Glo assay (Promega, Madison, WI) in the same wells.
Tox21 Assay Protocol Summary: VDR-bla cells were dispensed at 2,000 cells/6 uL/well into black wall/clear-bottom 1536-well plates using a Multidrop Combi (Thermo Fisher Scientific, Waltham, MA) dispenser. After the assay plates were incubated at a 37C and 5% CO2 for 4 h, 23 nL of compounds dissolved in DMSO, positive controls or DMSO only was transferred to the assay plate by a Pintool station (Kalypsys, San Diego, CA). The plates were incubated at 37C and 5% CO2 for 16 h. After 1 uL of LiveBLAzerTM B/G FRET substrate was added using a Bioraptr Flying Reagent Dispenser (FRD) workstation (Beckman Coulter, Indianapolis, IN, USA), the plates were incubated at room temperature for 2 h, and fluorescence intensity was measured by an Envision plate reader (PerkinElmer, Shelton, CT). For cell viability readout that measures cytotoxicity, 3 ul/well of CellTiter-Glo reagent was added into the assay plates using a FRD. After 30 min incubation at room temperature, the luminescence intensity in the plates was measured using a ViewLux (PerkinElmer) plate reader.

For Cc1c(-c2cccnc2)c2ccccc2n1CCCCC(=O)O, which outcome is on record?
Its outcome is “inactive”.

With O=C1c2ccccc2C(=O)C1c1ccc2cc(S(=O)(=O)O)cc(S(=O)(=O)O)c2n1 as the compound, how does the outcome read?
Its outcome is “inactive”.

For CC(=O)Nc1ccn(C2COC(COC(=O)c3ccccc3)O2)c(=O)n1 (stereo not given), which outcome is on record?
The outcome was “inactive”.

With COC(=O)C(C)(C)C as the compound, how does the outcome read?
The outcome was “inactive”.

Which outcome does the source give for CC(C)=CCCC(C)C=O (stereo not given) here?
Its outcome is “inactive”.

Which outcome does the source give for CCC(C)CCCC(C)(C)O (stereo not given) here?
The outcome was “inactive”.

For CC(C)NC(=O)c1ccccc1N, which outcome is on record?
Its outcome is “inactive”.

For CC(C)=CCC[C@H](C)CCO, which outcome is on record?
Its outcome is “inactive”.

With CCOc1cc(OCC)c(C(C)=O)cc1OCC as the compound, how does the outcome read?
The outcome was “inactive”.

Which outcome does the source give for CCCCCCCCCCCC(=O)OCC here?
Its outcome is “inactive”.

With CC1(C)CC(O)CC(C)(C)N1[O] as the compound, how does the outcome read?
Its outcome is “inactive”.

Which outcome does the source give for CC1(C)CC(=O)CC(C)(C)N1 here?
The outcome was “inactive”.

Which outcome does the source give for COC(=O)c1cc(Cl)ccc1[N+](=O)[O-] here?
The outcome was “inactive”.

With CC(C)=CCC/C(C)=C/C=N/O as the compound, how does the outcome read?
The outcome was “inactive”.

With CC(C)CCCCCOC(=O)CS as the compound, how does the outcome read?
Its outcome is “inactive”.

Which outcome does the source give for Cc1nc(C)c(C)nc1C here?
The outcome was “inactive”.

Which outcome does the source give for O=C(Cl)c1ccc(F)c(Cl)c1 here?
The outcome was “inactive”.

For COc1cc(CNC(=O)CCCC/C=C/C(C)C)ccc1O, which outcome is on record?
Its outcome is “inactive”.

With COc1ccc(/C(C)=C/C(=O)O)c(OC)c1 as the compound, how does the outcome read?
Its outcome is “inactive”.

For O=C1OC(=O)C2CC=CCC12 (stereo not given), which outcome is on record?
Its outcome is “inactive”.

Which outcome does the source give for CC(C)(C)c1ccc(CCC=O)cc1 here?
The outcome was “inactive”.

For Sc1nc(S)nc(S)n1, which outcome is on record?
The outcome was “inactive”.

For CCCOC(C)=O, which outcome is on record?
Its outcome is “inactive”.

Which outcome does the source give for CCCCCCOC(=O)c1ccccc1 here?
The outcome was “inactive”.

Which outcome does the source give for O=C(c1ccc(Cl)cc1)c1ccc(Cl)cc1 here?
The outcome was “inactive”.

For C=CC(O)CCCCC (stereo not given), which outcome is on record?
The outcome was “inactive”.

Which outcome does the source give for O=C(O)CCc1nc2ccccc2[nH]1 here?
The outcome was “inactive”.

With CC(=O)Nc1cccc(N)c1 as the compound, how does the outcome read?
The outcome was “inactive”.

With CC1=C(C)C(=O)C(CCCCC#CCCCC#CCO)=C(C)C1=O as the compound, how does the outcome read?
Its outcome is “inactive”.

With Nc1nc(Cl)nc2c1ncn2[C@H]1C[C@H](O)[C@@H](CO)O1 as the compound, how does the outcome read?
The outcome was “inactive”.

For CC(C)Oc1ccccc1O, which outcome is on record?
The outcome was “inactive”.

For C=CC(=O)NC(C)(C)C, which outcome is on record?
Its outcome is “inactive”.

With C=CC(C)CCC=C(C)C (stereo not given) as the compound, how does the outcome read?
The outcome was “inactive”.

With Clc1cccc(C(c2ccc3nc[nH]c3c2)n2ccnc2)c1 (stereo not given) as the compound, how does the outcome read?
The outcome was “inactive”.

With O=C1c2ccccc2C(=O)c2c1ccc(O)c2O as the compound, how does the outcome read?
The outcome was “inactive”.

For CCCC(=O)OCCC(C)C, which outcome is on record?
The outcome was “inactive”.

For CC/C=C/CCO, which outcome is on record?
The outcome was “inactive”.

With C1CCN(CN2CCCCC2)CC1 as the compound, how does the outcome read?
The outcome was “inactive”.

With CCCCC(CC)COCCC#N (stereo not given) as the compound, how does the outcome read?
Its outcome is “inactive”.

For CCCCCCCCC(=O)OCC(C)OC(=O)CCCCCCCC (stereo not given), which outcome is on record?
The outcome was “inactive”.
